Compound activity: PubChem, Sanford-Burnham Center for Chemical Genomics
CF NFkB block = inhibitors of PAF-induced NF-kB signaling, primary screen, cell-based, GFP fluorescence, uHTS; inhibition, % at 5 µM; hit rate 0.86% among 360,000; AID 588850, 2011; KKLEB NF-kB-GFP reporter, GFP fluorescence overnight;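 active = at least 50% inhibition at 5 µM, scaled per plate between neutral and stimulator controls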;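 also: PAF is a Pseudomonas aeruginosa culture filtrate used as stimulus; plate controls were PAF-stimulated DMSO wells for no effect and unstimulated DMSO wells for full effect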
Peg3 prom inh = Peg3 promoter-driven luciferase inhibitors, primary screen, cell-based, HeLa, luciferase luminescence; inhibition, % at 20 µM; hit rate 1.7% among 360,000; HeLa PEG-Prom luciferase reporter, overnight;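 active = inhibition of at least 50% at 20 µM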
TROY NFkB inh = inhibitors of TROY-driven NF-kB signaling, primary screen, Q293 LMP1-TROYcd cells, NF-kB luciferase, uHTS; Q293 LMP1-TROYcd NF-kB luciferase reporter, 4 h; inhibition, % at 10 µM; hit rate 0.98% among 360,000; AID 1347056, 2019;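 active = compounds whose plate-normalised and pattern-corrected inhibition of the luciferase reporter signal at the single screening dose is 50% or more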
KKLEB cytotox = cytotoxicity in KKLEB CF airway cells, primary screen, cytotoxicity control for CF NF-kB inhibitor project, cell-based, uHTS, fluorescence assay plates; activity change (cytotoxicity), % at 5 µM; AID 602141, 2011; hit rate 0.36% among 360,000; KKLEB CF airway cells viability, ATPlite luminescence, overnight; stronger effect = lower value; cells stimulated with P. aeruginosa culture filtrate;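 active = corrected activity change at or below -50% at 5 µM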
HIF-2a block = HIF-2a reporter inhibitors, primary screen, luminescence, 786-0 RCC cells; 786-0 RCC cells HIF-2a reporter, luciferase luminescence, overnight; inhibition, % at 18.8 µM; hit rate 0.72% among 360,000; AID 624352, 2012;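 active = inhibition of the luminescence signal of 40% or more relative to plate controls, in a single-dose primary screen at 18.75 µM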
TWEAK-Fn14 inh = inhibitors of TWEAK-Fn14 signaling, primary screen, luciferase reporter cells, uHTS; hit rate 2% among 360,000; AID 1159606, 2016; inhibition, % at 10 µM; TWEAK-stimulated Fn14 reporter cells, luciferase luminescence, 8 h; in the data active = inhibition above about 50%
The depositor's hits bear a star; . = no result given. Rows were chosen to be rich in hits. Some 4% of all compounds tested hit in one or more screens of this group.

SMILES	CF NFkB block	Peg3 prom inh	TROY NFkB inh	KKLEB cytotox	HIF-2a block	TWEAK-Fn14 inh
Cc1cc(/C=C2\SC(=S)N(Cc3ccco3)C2=O)c(C)n1-c1ccccc1	-14	-165	4	2	-38	62*
COc1ccc(NC(=O)N2CCCC(c3nc(-c4ccc(C(C)C)cc4)no3)C2)cc1 (centres undefined)	-23	-60	69*	5	-34	59*
O=C(CCCN1C(=O)/C(=C/c2ccccc2Cl)SC1=S)Nc1cccnc1	-10	71*	29	6	0	11
Cc1oc(-c2nc3ccccc3n2C)cc1C(=O)c1ccccc1	0	-53	-39	-43	-27	-9
Cc1ccc(/C=[N+](\[O-])c2ccccc2C)o1	3	7	-3	2	5	8
NC(=O)c1nc(-c2ccco2)nc2c1[nH]c(=O)n2-c1ccc(Cl)c(Cl)c1	-12	80*	-2	3	17	-3
Cc1ccc([C@H]2C(C(=O)O)=CC[C@@H](c3ccc(Cl)c(Cl)c3)N2S(=O)(=O)c2ccc(C)cc2)cc1	-4	13	57*	5	1	10
Cc1cc(C(=O)N/N=C/c2ccc(N(C)C)cc2)c2ccccc2n1	-10	6	54*	-4	-6	51*
CN1CCN(CCCN2c3ccccc3Sc3ccc(Cl)cc32)CC1	42	63*	7	38	5	-10
C=CC[C@H](CC(=O)N(CCO)Cc1ccccc1)C(=O)N[C@H](COC(=O)[C@@H](CC=C)Cc1ccc(F)cc1)Cc1c[nH]c2ccccc12	14	61*	40	10	-11	60*
COc1ccc(C(=O)NCc2csc(-c3cccs3)n2)cc1	-16	-3	0	-9	-23	-12
COc1ccccc1-n1cccc1C=O	-6	9	90*	-1	9	3
CCOC(=O)CNC(=O)CNC(=O)c1nn(-c2ccc(OC)c(OC)c2)c(=O)c2ccccc12	-2	-10	-7	7	17	-20
CC(C)CC1CC(C)(c2csc(NNC(=O)c3ccccc3)n2)OC1=O (centres undefined)	-3	6	-5	-42	-4	-10
C[C@H](NC(=O)c1nc[nH]c1C(=O)NCc1ccc(CNC(=O)OC(C)(C)C)cc1)c1ccccc1	28	41	29	-4	7	22
CCOC(=O)C1CCN(Cc2ccc(F)c(Br)c2)CC1	2	-2	10	-4	9	3
O=C(Nc1ccncc1)Nc1cccc(C(F)(F)F)c1	39	21	10	-13	-13	20
COCC(C)n1c(C)cc(C(=O)COC(=O)c2n[nH]c3ccccc23)c1C (centres undefined)	10	-49	78*	-5	-51	67*
CCCCCCN1C[C@@H](n2cc(-c3ccc(F)cc3)nn2)[C@H](O)C[C@@H]1c1ccc(Cl)cc1	29	69*	41	11	-84	44
O=C(c1cccc(NS(=O)(=O)c2ccccc2)c1)N1CCCC1	-18	-1	5	12	10	-1
COc1cc(OC)cc(C(=O)NNC(=S)NC2CC2)c1	-3	0	-13	7	-4	-5
C/C(=N\Nc1ccc(F)cc1F)c1ccc(N2CCOCC2)cc1	-9	-186	6	-6	-140	6
O=C(C[C@H]1C/C=C\CC[C@@H](Cc2ccc(F)cc2)C(=O)O[C@H](c2ccccc2)CNC1=O)N[C@H](CO)Cc1ccccc1	11	81*	15	-41	4	10
O=C(Cn1c(=O)oc2cc(S(=O)(=O)NCc3ccccc3)ccc21)NCc1ccco1	1	9	-16	16	8	-15
CCc1ccccc1N(CC(=O)NC1CCCCC1)C(=O)CCCC(=O)Nc1ccccn1	5	-1	14	1	8	80*
SMILES	CF NFkB block	Peg3 prom inh	TROY NFkB inh	KKLEB cytotox	HIF-2a block	TWEAK-Fn14 inh
Cc1ccc(S(=O)(=O)N2[C@@H](c3ccc(C(C)(C)C)cc3)C(C(=O)O)=CC[C@H]2c2cccc(Cl)c2)cc1	20	10	81*	12	-7	50*
NCCc1nnc(SCc2c(Cl)cccc2Cl)o1	-9	4	8	-1	17	8
O=Cc1cn(-c2ccccc2)nc1-c1ccccc1	6	-72	-18	-15	-156	2
O=C(NNC(=O)c1cc(-c2cccnc2)nc2ccccc12)Nc1ccc(Cl)cc1	-15	-79	52*	2	-186	13
Cc1ccnc(Nc2nc(-c3ccc(F)cc3)cs2)c1	-4	-147	59*	-19	-240	-20
c1ccc(CN2CCN(c3ncnc4c3[nH]c3ccccc34)CC2)cc1	-2	56*	67*	-1	24	97*
CCC(=O)n1nc(-c2ccc(Cl)cc2)nc1SC	-1	-176	-31	-1	-215	77*
COc1cc(OC)cc(C2=Cc3ccccc3C(CC(C)=O)N2c2ccc(C#CC3(O)CCCCC3)cc2)c1 (centres undefined)	.	.	36	.	11	52*
Cc1c(C(=O)Nc2ccncc2)sc2nc(-c3ccccc3)cn12	-18	-45	28	7	-103	68*
O=C1C=C(Nc2ccccc2)C(=O)c2ccccc21	60*	-189	-49	-8	-164	17
COC(=O)/C=C/S(=O)(=O)c1ccc(NC(C)=O)cc1	91*	105*	28	-22	13	-9
